Screening data (PubChem)
Only some compounds are listed: those with a hit (about 3.2% of all), similar ones and a draw of the others.
Tau fibril FP = inhibitors of human tau fibril formation; P10636; K18 P301L tau heparin fibrillization, Alexa594 FP, 6 h; Potency, µM (doses to about 57.7 µM), for the others: top-dose activity, negative = inhibition, actives largely listed as inhibitors; 280,000 tested, 0.39% active; AID 1468; also: nearly all actives have a fitted effect of over 55% in size
Target sequence (P10636 561-689 P618L limits assumed): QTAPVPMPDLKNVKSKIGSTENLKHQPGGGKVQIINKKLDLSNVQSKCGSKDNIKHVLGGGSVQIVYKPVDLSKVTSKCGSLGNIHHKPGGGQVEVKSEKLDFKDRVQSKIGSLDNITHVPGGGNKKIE
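Heparin (20 uM) drove fibril formation of recombinant tau K18 P301L, 15 uM unlabeled with 0.24 uM Alexa 594 label, for 6 hr at 37 C in 100 mM sodium acetate pH 7. Fluorescence polarization (555/632 nm) read 1 hr after 30 uM ThT.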
GoLoco inh red = inhibitors of human Gai1-RGS12 GoLoco interaction (red fluorophore). P63096. Gai1:RGS12 GoLoco peptide FP, rhodamine, 10 min. Potency, µM (series often up to 61.6 µM), for the others: at the highest dose activity, negative = inhibition, actives largely listed as inhibitors. 230,000 tested, 0.44% active; active = well fitted inhibition curve with a large enough effect, not every such curve was filed as active; inactive = no such curve, though single readings can be large or run the other way; also: nearly all actives have a fitted effect of over 30% in size
Tau fibril ThT = blocks human tau fibril formation measured by thioflavin T; P10636; recombinant tau K18 P301L, heparin-induced fibrillization, ThT fluorescence; Potency, µM (titrated, usually from 57.4 µM), inactives show top-dose activity, negative = inhibition, most hits filed as inhibitors; 270,000 tested, 2.1% active; AID 1460; also: nearly all actives have a fitted effect of over 55% in size
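Heparin-induced fibrillization of the P301L-mutant K18 repeat-domain fragment of human tau was followed by ThT binding in quantitative high-throughput format.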
TR SRC2 fluor cs = Texas Red fluorescence interference in TRb-SRC2 counter-screen | TRb/SRC2 Texas Red total fluorescence interference | Potency, µM (doses to about 106 µM), for inactives: at the top dose fluorescence change, negative = quenching | 280,000 tested, 0.29% active | AID 1479; active = well fitted curve in either direction with a large enough effect; inconclusive = small, poorly fitted or top-dose-only effect
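Flags fluorescent or light-absorbing compounds by total fluorescence, S + 2P, at 555 nm excitation and 632 nm emission. Mixture: 20 nM Texas Red SRC2 peptide, 0.6 uM human TRb LBD, 1 uM T3, 5% DMSO; compound exposure 5 h at ambient temperature.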
Tau fluor counter = counter-screen for tau fibril formation inhibitors. tau K18 P301L Alexa594 fluorescence, heparin fibrillization. AID 1463. Potency, µM (series often up to 57.7 µM), without a hit: at the top dose activity change, negative = decrease. 280,000 tested, 0.93% active; also: nearly all actives have a fitted effect of over 55% in size
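Human tau K18 P301L (15 uM unlabeled, 0.24 uM Alexa 594-labeled) in 100 mM sodium acetate pH 7 with 20 uM heparin, 6 hr at 37 C. ThT 30 uM added, 1 hr ambient; Alexa 594 FP and total fluorescence read at 555/632 nm.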
TRb-SRC2 inh = TRbeta-SRC2 interaction inhibition | TRbeta-SRC2 peptide binding, fluorescence polarization; receptor liganded with 1 µM T3 | Potency, µM (highest dose often 106 µM), for the others: at the top dose activity change, negative = inhibition, usual class: inhibitors | 280,000 tested, 0.065% active;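 also: plate controls were bound peptide for no effect and peptide without receptor for full effect; nearly all actives have a fitted effect of over 50% in size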
Target sequence (P10828 whole entry, looked up): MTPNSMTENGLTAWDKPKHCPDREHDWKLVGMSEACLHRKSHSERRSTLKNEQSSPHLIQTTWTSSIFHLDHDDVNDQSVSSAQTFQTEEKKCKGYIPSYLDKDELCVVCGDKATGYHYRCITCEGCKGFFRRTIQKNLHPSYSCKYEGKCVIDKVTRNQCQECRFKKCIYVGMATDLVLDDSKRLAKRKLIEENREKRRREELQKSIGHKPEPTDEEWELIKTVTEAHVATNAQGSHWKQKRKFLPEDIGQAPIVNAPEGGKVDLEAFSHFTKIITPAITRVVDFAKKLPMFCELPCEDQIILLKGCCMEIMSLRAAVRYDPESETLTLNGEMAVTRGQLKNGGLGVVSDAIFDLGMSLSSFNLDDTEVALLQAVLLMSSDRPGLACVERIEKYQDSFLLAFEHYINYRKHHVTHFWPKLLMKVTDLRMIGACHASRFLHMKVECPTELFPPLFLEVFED
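A fluorescence polarization screen tested compounds at multiple concentrations against complex formation between 0.6 uM TRb ligand-binding domain and 20 nM Texas Red SRC2 peptide, with 1 uM T3 present; readout after 5 hr.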
* marks the source's active call; other numbers are inactive results; [ ] = remark or other dose. Unless noted, calls follow the shape of the dose curve; as a rule, active = well fitted curve in the direction sought with a large enough effect; inconclusive = small, poorly fitted or top-dose-only effect, or another doubt; inactive = no such curve, though single readings can be large; an effect the other way counts as inactive or inconclusive. Unless noted, % is scaled to controls: 0 for no effect and ±100 for the full control effect; potency is read from the fitted curve at half-maximal effect.

`COc1ccc2c(c1)C(=O)[C@H](OC(=O)NS(=O)(=O)c1ccc(C)cc1)[C@@H](c1ccc(OC)c(Br)c1)O2` gave Tau fibril FP -2%, GoLoco inh red 2%, Tau fibril ThT -5%, TR SRC2 fluor cs 1%, Tau fluor counter -2% and TRb-SRC2 inh 8%.
`Cc1cc(C)c(O)c(N)c1` gave Tau fibril FP -17%, GoLoco inh red -1%, Tau fibril ThT 22µM*, TR SRC2 fluor cs -3%, Tau fluor counter -25% and TRb-SRC2 inh -3%.
`COc1cccc(-c2nc(SCC(=O)Nc3ccc4c(c3)OCO4)c(-c3ccccc3)[nH]2)c1` gave Tau fibril FP -6%, Tau fibril ThT inconclusive, TR SRC2 fluor cs -1%, Tau fluor counter 7.9µM*[quencher] and TRb-SRC2 inh -6%.
COc1ccc(OC)c(C2OCCC=CC2C)c1 (stereo unspecified) was read as Tau fibril FP -5%[11.6 µM], Tau fibril ThT -3%[11.5 µM], TR SRC2 fluor cs -1%[11.2 µM], Tau fluor counter -2%[11.6 µM] and TRb-SRC2 inh 6%[11.2 µM].
CCCCNc1nc2c(c(=O)n(Cc3ccc(Cl)cc3)c(=O)n2C)n1C was read as Tau fibril FP 18%, Tau fibril ThT inconclusive, TR SRC2 fluor cs 3%, Tau fluor counter inconclusive and TRb-SRC2 inh 2%.
`Oc1cccc(/C=N/Nc2cccc3cccnc23)c1` gave Tau fibril FP inconclusive, GoLoco inh red 2%, Tau fibril ThT 14µM*, TR SRC2 fluor cs -1%, Tau fluor counter 16µM*[quencher] and TRb-SRC2 inh 1%.
COCc1cc(C)nc(OCC(=O)N/N=C/c2ccc(-c3cc([N+](=O)[O-])ccc3C)o2)c1C#N was read as Tau fibril FP 1%, GoLoco inh red -8%, Tau fibril ThT -20%, TR SRC2 fluor cs -4%, Tau fluor counter inconclusive and TRb-SRC2 inh 1%.
Cc1nc(CSc2nsc(/C=C/N(C)C)c2C#N)cs1 was read as Tau fibril FP -12%, GoLoco inh red 196%, Tau fibril ThT 25µM*, TR SRC2 fluor cs 7%, Tau fluor counter inconclusive and TRb-SRC2 inh 12%.
CC1OC(OCC2OC(Oc3cc(O)c4c(c3)OC(c3ccc(O)cc3)CC4=O)C(O)C(O)C2O)C(O)C(O)C1O (stereo unspecified) was read as TR SRC2 fluor cs -17% and TRb-SRC2 inh 4%.
`CN(c1ccc(O)cc1)c1nc(-c2cccs2)cs1` gave Tau fibril FP 4%[2.34 µM], GoLoco inh red -2%, Tau fibril ThT -2%, TR SRC2 fluor cs -2%, Tau fluor counter 5%[2.34 µM] and TRb-SRC2 inh 1%.
For CCN(CC)c1ccc(N=Cc2ccc(N(CC)CC)cc2O)cc1 the results were Tau fibril FP inconclusive, GoLoco inh red 112%, Tau fibril ThT inconclusive, TR SRC2 fluor cs 23%, Tau fluor counter inconclusive and TRb-SRC2 inh -26%.
Screening OC[C@H]1NC[C@@H](O)[C@@H](O)[C@@H]1O returned TR SRC2 fluor cs inconclusive and TRb-SRC2 inh 2%.
`Cc1cc(C)cc(NC2=C(c3ccccc3)C(=O)c3ccccc32)c1` gave Tau fibril FP 4%, Tau fibril ThT inconclusive, TR SRC2 fluor cs -5%, Tau fluor counter 7.9µM*[quencher] and TRb-SRC2 inh -4%.
`O=C1/C(=C/c2ccccc2[N+](=O)[O-])COc2ccccc21` gave Tau fibril FP inconclusive, GoLoco inh red 1%, Tau fibril ThT 13µM*, TR SRC2 fluor cs -1%, Tau fluor counter inconclusive and TRb-SRC2 inh 4%.
Screening Cc1ccc(NC(=O)CCC(=O)N/N=C/c2ccc([N+](=O)[O-])o2)cc1C returned Tau fibril FP -4%, GoLoco inh red -5%, TR SRC2 fluor cs -2%, Tau fluor counter -12% and TRb-SRC2 inh 2%.
For O=C1CCCC=C1[C@H](CCc1ccccc1)OC(=O)c1ccc(Br)cc1 the results were Tau fibril FP 3%[11.6 µM], Tau fibril ThT -18%[11.5 µM], TR SRC2 fluor cs 1%[11.2 µM], Tau fluor counter -7%[11.6 µM] and TRb-SRC2 inh 1%[11.2 µM].
`COc1ccc(OC)c(C2=Nn3c(nnc3-c3ccccc3O)SC2)c1` gave TR SRC2 fluor cs 0% and TRb-SRC2 inh -2%.
`O=C(O)c1ccc(S(=O)(=O)N=Nc2c(O)[nH]c3ccccc23)cc1` gave GoLoco inh red -8%[14.2 µM].
Screening COc1cc(/C=C2\SC(=S)N(Nc3ncc(C(F)(F)F)cc3Cl)C2=O)ccc1O returned Tau fibril FP -15%, GoLoco inh red 359%, Tau fibril ThT 16µM*, TR SRC2 fluor cs 23%, Tau fluor counter 14µM*[quencher] and TRb-SRC2 inh inconclusive.
CCOc1cc(/C=C2\SC(=S)N(Nc3ccccc3)C2=O)ccc1O was read as Tau fibril FP 1%, GoLoco inh red 318%, Tau fibril ThT 11µM*, TR SRC2 fluor cs 28%, Tau fluor counter 13µM*[quencher] and TRb-SRC2 inh inconclusive.
For COCCNC(=O)C1(C(F)(F)F)C/C(=C/CCO)CCCO1 (stereo unspecified) the results were TR SRC2 fluor cs 0% and TRb-SRC2 inh 3%.
Screening O=C(COC(=O)c1cc([N+](=O)[O-])ccc1NCCO)c1ccccc1 returned Tau fibril FP 3%, GoLoco inh red -2%, Tau fibril ThT 3%, TR SRC2 fluor cs 100µM*[quencher], Tau fluor counter -3% and TRb-SRC2 inh -7%.
For Cc1oc(C)c2c(=O)ccc3c(c12)OC(N)=C(C#N)C3c1ccc(F)cc1 (stereo unspecified) the results were Tau fibril FP inconclusive, GoLoco inh red 196%, Tau fibril ThT 25µM*, TR SRC2 fluor cs 1%, Tau fluor counter inconclusive and TRb-SRC2 inh 9%.
Screening CCOC(=O)c1ccc(NC(=O)c2c(C)nn(-c3ccc(F)cc3)c2-n2cccc2)cc1 returned Tau fibril FP -9%, Tau fibril ThT 8%, TR SRC2 fluor cs -1%, Tau fluor counter 2% and TRb-SRC2 inh 5%.
Screening CCCc1[nH]nc2c1C(c1cccnc1)C(C#N)=C(N)O2 (stereo unspecified) returned Tau fibril FP inconclusive, Tau fibril ThT 18µM*, TR SRC2 fluor cs 0%, Tau fluor counter inconclusive and TRb-SRC2 inh 1%.
CC(=O)Oc1cccc(/C=C2\Sc3ccccc3C2=O)c1 was read as Tau fibril FP -8%, GoLoco inh red 7%, Tau fibril ThT 10µM*, TR SRC2 fluor cs -7%, Tau fluor counter inconclusive and TRb-SRC2 inh 5%.
For N#C/C(=C\c1ccc(N2CCCC2)c([N+](=O)[O-])c1)c1nc2ccccc2[nH]1 the results were Tau fibril FP -5%, GoLoco inh red 10%, Tau fibril ThT 2µM*, TR SRC2 fluor cs -2%, Tau fluor counter inconclusive and TRb-SRC2 inh 1%.
